The supplement of paper PMC10338343
± gives the standard deviation.

What follows are sequences tested on MILI (PIWIL2) piRISC loaded with L1MC piRNA (26 nt) (assay: pre-steady-state target cleavage rate (min^-1); guide: L1MC piRNA 5'p-UAACUAAAUACUAUGCAAGCUGUAGG; MIWI and MILI are mouse PIWI proteins and EfPiwi is from a freshwater sponge; tags in brackets are library labels; higher = faster piRNA-guided slicing of the target). Details: auxiliary factor: 500 nM mouse GTSF1.
Method: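 Cleave-'n-Seq: a library of target RNAs (target site embedded in constant flanks, ACAGCATTCCGCGTTAGTGATATCCG... 5' flank; DNA-blocked outside the site) at 0.1 nM was incubated with 1 nM active mouse MILI or MIWI piRISC (synthetic 5'-monophosphorylated piRNA guide) with or without 500 nM mouse GTSF1 at 33 °C for 1 min to 16 h. Uncleaved targets were sequenced and normalised to non-target controls, and the pooled three trials were fitted to a burst-and-steady-state model to give the pre-steady-state cleavage rate (min^-1; k3 is constrained to at most 1e-4). Sequence is the target site only; target names encode pairing extent (gX:gY) and contiguous / 1-mismatch / 2-mismatch / bulge geometry. Fits with R² ≤ 0 are excluded.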

| Sequence | pre-steady-state target cleavage rate |
| --- | --- |
| UCCUGGAUGAGCUUGCUUAGUUUUUAGUUA | 0.0134 ± 0.0052 |
| UCCUGGUUGAGCUUGCAUAGUAUUUAGAAA | 0.0925 ± 0.026 |
| UCCUCCUACAGCUUCAUAGUAUUUAGUUA | 0.238 ± 0.013 |
| UCCUGGAUGAGGAUGCAUAGUAUUUAGUAA | 0.116 ± 0.029 |
| UCCUGGAUGUCGAUGCAUAGUAUUUACGUUA | 0.158 ± 0.033 |
| UCCUGGAUCAGCUUGCAAAGUAUUUAGUUA | 0.151 ± 0.015 |
| UCCUGGAUGAGCUGCAUAGUAUUUAGUUA | 0.101 ± 0.013 |
| UCCUCCUACACGAUGCAUAGUAUUUAGUUA | 0.267 ± 0.011 |
| UCCUCCUUCAGCUUGCAUAGUAUUUAGUAA | 0.228 ± 0.021 |
| UCCUCCUACAGCUUGCAUAGUAUUUUGAUA | 0.112 ± 0.024 |
| UCCUGGAUCAGGUUGCAUAGUAUUUAGUAA | 0.227 ± 0.016 |
| UCCUGGAUGUGCUUGGUUAGUAUUUAGUAA | 0.149 ± 0.026 |
| UCCUCCUACAGCUUGCAUUCUAUUUUCAAA | 0.0147 ± 0.0054 |
| UCCUGGUACUGGUUGCAUAGUAUUUAGUUA | 0.162 ± 0.042 |
| UCCUGGAUGAGCUUGCAUUGUUUUUAGUUA | 0.0047 ± 0.0044 |
| UCCUGCUACAGCUUGCAUAGUAUUUAGUUA [g2:g25:cont:t1A] | 0.282 ± 0.019 |
| UCCUGGAUGUCGAAGCAUAGUAUUUAGUUC [g2:g16:cont:t1C] | 0.0284 ± 0.0076 |
| UCCUGGAUGUCCUGUGCAUAGUAUUUAGUUA | 0.0823 ± 0.025 |
| UCCUCCUACAGGUUGCAUAGAAUUUAGUUA | 0.0405 ± 0.0092 |
| UCCUGCUACAGCUUGCAUAGUCAUUUAGUUA | 0.0225 ± 0.0089 |
| UCCUGGAACAGCUUGCAUAGUAUUUAGUAUA | 0.273 ± 0.027 |
| UCCUCCUACAGCUUACAUAGUAUUUAGUUA | 0.276 ± 0.016 |
| UCCUCCUACAGCUUGGAUAGAAUUUAGUUA | 0.0614 ± 0.015 |
| UCCUGGUACAGCUUGCUUAGUAUUUAGUUA | 0.219 ± 0.024 |

Same assay, conditions: auxiliary factor: none (no GTSF1)

| Sequence | pre-steady-state target cleavage rate |
| --- | --- |
| UCCUGGAUGAGCUUGCUUAGUUUUUAGUUA | 0.00418 ± 0.0026 |
| UCCUCCUACAGCUUCAUAGUAUUUAGUUA | 0.0049 ± 0.002 |
| UCCUGGAUGAGGAUGCAUAGUAUUUAGUAA | 0.00444 ± 0.002 |
| UCCUGGAUGUCGAUGCAUAGUAUUUACGUUA | 0.00337 ± 0.0029 |
| UCCUGGAUCAGCUUGCAAAGUAUUUAGUUA | 0.00946 ± 0.0023 |
| UCCUGGAUGAGCUGCAUAGUAUUUAGUUA | 0.00501 ± 0.0028 |
| UCCUCCUACACGAUGCAUAGUAUUUAGUUA | 0.00666 ± 0.0022 |
| UCCUCCUUCAGCUUGCAUAGUAUUUAGUAA | 0.00401 ± 0.0018 |
| UCCUGGAUCAGGUUGCAUAGUAUUUAGUAA | 0.00858 ± 0.0024 |
| UCCUGGAUGUGCUUGGUUAGUAUUUAGUAA | 0.0127 ± 0.003 |
| UCCUGGUACUGGUUGCAUAGUAUUUAGUUA | 0.0125 ± 0.0045 |
| UCCUGCUACAGCUUGCAUAGUAUUUAGUUA [g2:g25:cont:t1A] | 0.0105 ± 0.003 |
| UCCUGGAUGUCCUGUGCAUAGUAUUUAGUUA | 0.0123 ± 0.0036 |
| UCCUGCUACAGCUUGCAUAGUCAUUUAGUUA | 0.00473 ± 0.002 |
| UCCUGGAACAGCUUGCAUAGUAUUUAGUAUA | 0.00406 ± 0.0038 |
| UCCUCCUACAGCUUACAUAGUAUUUAGUUA | 0.00586 ± 0.0026 |
| UCCUGGUACAGCUUGCUUAGUAUUUAGUUA | 0.00964 ± 0.0022 |
